The panel holds about 79,000 compounds, 15% with a hit somewhere; the sample as a whole holds those more often. Unmarked numbers belong to inactive results. Calls of active or inactive are those of the source. Rule as the data show it: active = growth inhibition above about 70%; inactive = the rest.

Test [1] can be described thus: NCI Yeast Anticancer Drug Screen. Data for the rad50 strain (AID 155).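 Also: 0% = growth of vehicle-only cultures of the same strain.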 To be noted: S. cerevisiae rad50 strain growth inhibition, hits give high values. In short, it runs like this:
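DNA repair mutant yeast, compound exposure, growth read-out; inhibition is taken relative to vehicle.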

The nature of test [2]: NCI Yeast Anticancer Drug Screen. Data for the mec2-1 strain (AID 157). Particulars: S. cerevisiae mec2-1 strain, hits give high values. In short, it runs like this: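 Using mec2-1 yeast: add compound, measure growth, express inhibition versus vehicle-treated cultures.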
Test [3] can be described thus: NCI Yeast Anticancer Drug Screen. Data for the sgs1 mgt1 strain (AID 161).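 Also: 0% = growth of cultures given vehicle only.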 To be noted: S. cerevisiae sgs1 mgt1 strain, hits give high values. In short, it runs like this: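 Percent growth inhibition was derived by comparing compound-exposed mutant yeast with vehicle-exposed cultures. The strain carries alterations in DNA damage repair.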
The nature of test [4]: NCI Yeast Anticancer Drug Screen. Data for the cln2 rad14 strain (AID 165).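 Also: 0% = growth equal to vehicle treated cultures.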 To be noted: S. cerevisiae cln2 rad14 strain, hits give high values. In short, it runs like this: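 Yeast strain cln2 rad14, bearing defects in cell cycle control and DNA repair, serves as the test system; values reflect growth inhibition compared with vehicle.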
Test [5] can be described thus: NCI Yeast Anticancer Drug Screen. Data for the bub3 strain (AID 167). Particulars: S. cerevisiae bub3 mutant strain, hits give high values. An outline of the steps: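 In this screen, a yeast mutant lacking normal mitotic checkpoint function is challenged with compound. Relative growth versus vehicle gives the inhibition value.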
Test [6] can be described thus: NCI Yeast Anticancer Drug Screen. Data for the mlh1 rad18 strain (AID 175). Particulars: S. cerevisiae mlh1 rad18 strain growth inhibition, hits give high values. An outline of the steps: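 Steps: expose repair-defective yeast to compound; measure growth; express inhibition against vehicle-treated controls.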
The mark [7] stands for this setting: at 5.0 µM (retest, dose inferred, filed as 0.5).
Setting [8] is: at 50.0 µM (retest, dose inferred, filed as 5.0).

For `O=Cc1ccc(O)c2ccccc12`, the growth inhibition was -3% in test [1] (setting [7]); 66% in test [1] (setting [8]); 63.2% in test [1] (at 50.0 µM); 1% in test [2] (setting [7]); 47% in test [2] (setting [8]); 76.6% (active) in test [2] (at 50.0 µM). Moreover, the growth inhibition is -9% in test [3] (setting [7]); 85% (active) in test [3] (setting [8]); 75.6% (active) in test [3] (at 50.0 µM); 1% in test [4] (setting [7]); 23% in test [4] (setting [8]); 32.8% in test [4] (at 50.0 µM). Further, the growth inhibition in test [5] (setting [7]) was -1%; in test [5] (setting [8]), 78% (active); in test [5] (at 50.0 µM), 48%; in test [6] (setting [7]), -5%; in test [6] (setting [8]), 88% (active); in test [6] (at 50.0 µM) it was 64.5%.
On to `Cc1ccc(N=C=C(c2ccccc2)c2ccccc2)cc1`, for which the growth inhibition was 12% in test [1] (setting [7]); 46% in test [1] (setting [8]); 67.5% in test [1] (at 50.0 µM); 26% in test [2] (setting [7]); 39% in test [2] (setting [8]); 59.3% in test [2] (at 50.0 µM). The growth inhibition in test [3] (setting [7]) was 17%; in test [3] (setting [8]) it was 70% (active); in test [3] (at 50.0 µM), 65.8%; in test [4] (setting [7]), 9%; in test [4] (setting [8]), 35%; in test [4] (at 50.0 µM) it was 48%. Also, the growth inhibition in test [5] (setting [7]) is 28%; in test [5] (setting [8]), 58%; in test [5] (at 50.0 µM), 67.2%; in test [6] (setting [7]), 30%; in test [6] (setting [8]), 77% (active); in test [6] (at 50.0 µM), 71.2% (active).
`N#CSCCSC#N`: the growth inhibition in test [1] (setting [7]) is 5%; in test [1] (setting [8]) it was 95% (active); in test [1] (at 50.0 µM), 76% (active); in test [2] (setting [7]), -1%; in test [2] (setting [8]) it was 93% (active); in test [2] (at 50.0 µM), 82.5% (active). The growth inhibition in test [3] (setting [7]) was 4%; in test [3] (setting [8]) it was 91% (active); in test [3] (at 50.0 µM), 87.2% (active); in test [4] (setting [7]), 6%; in test [4] (setting [8]) it was 86% (active); in test [4] (at 50.0 µM), 40.3%. The growth inhibition was 9% in test [5] (setting [7]); 96% (active) in test [5] (setting [8]); 81.8% (active) in test [5] (at 50.0 µM); 3% in test [6] (setting [7]); 95% (active) in test [6] (setting [8]); 83.7% (active) in test [6] (at 50.0 µM).
Take `N=C(N)c1ccc(N=Nc2cc(/C=C/c3ccccc3)ccc2O)cc1`: the growth inhibition in test [1] (setting [7]) is 24%; in test [1] (setting [8]), 98% (active); in test [1] (at 50.0 µM), 97.7% (active); in test [2] (setting [7]), 2%; in test [2] (setting [8]) it was 99% (active); in test [2] (at 50.0 µM), 99% (active). The growth inhibition in test [3] (setting [7]) is 24%; in test [3] (setting [8]) it was 98% (active); in test [3] (at 50.0 µM), 98.5% (active); in test [4] (setting [7]) it was 3%; in test [4] (setting [8]), 98% (active); in test [4] (at 50.0 µM), 98.3% (active). Further, the growth inhibition in test [5] (setting [7]) was 2%; in test [5] (setting [8]) it was 98% (active); in test [5] (at 50.0 µM), 98% (active); in test [6] (setting [7]), 7%; in test [6] (setting [8]) it was 98% (active); in test [6] (at 50.0 µM), 98.8% (active).
Take `CC(=O)OC12CC(C(F)(F)F)(C(F)(F)F)OC1(OC(C)=O)CC(C(F)(F)F)(C(F)(F)F)O2` (stereo not given): the growth inhibition in test [1] (setting [7]) is 1%; in test [1] (setting [8]), 15%; in test [1] (at 50.0 µM) it was 49.5%; in test [2] (setting [7]), -8%; in test [2] (setting [8]) it was 48%; in test [2] (at 50.0 µM), 29.8%. The growth inhibition is 4% in test [3] (setting [7]); 66% in test [3] (setting [8]); 50.2% in test [3] (at 50.0 µM); 18% in test [4] (setting [7]); 56% in test [4] (setting [8]); 71% (active) in test [4] (at 50.0 µM). Also, the growth inhibition was 7% in test [5] (setting [7]); 28% in test [5] (setting [8]); 67.1% in test [5] (at 50.0 µM); -4% in test [6] (setting [7]); 66% in test [6] (setting [8]); 86.3% (active) in test [6] (at 50.0 µM).
For `Cn1cc(/C=C/[N+](=O)[O-])c2ccc(OCc3ccccc3)cc21`, the growth inhibition in test [1] (setting [7]) is 2%; in test [1] (setting [8]) it was -6%; in test [1] (at 50.0 µM) it was 4.75%; in test [2] (setting [7]), -3%; in test [2] (setting [8]) it was -7%; in test [2] (at 50.0 µM) it was 37%. Also, the growth inhibition was 4% in test [3] (setting [7]); 4% in test [3] (setting [8]); 10.2% in test [3] (at 50.0 µM); 10% in test [4] (setting [7]); 54% in test [4] (setting [8]); 17.5% in test [4] (at 50.0 µM). Moreover, the growth inhibition was 14% in test [5] (setting [7]); 34% in test [5] (setting [8]); 76.3% (active) in test [5] (at 50.0 µM); 3% in test [6] (setting [7]); 11% in test [6] (setting [8]); 16.9% in test [6] (at 50.0 µM).
In the case of `N#CC(C#N)C(C#N)c1ccc(Cl)c(Cl)c1` (stereo not given), the growth inhibition in test [1] (setting [7]) was 79% (active); in test [1] (setting [8]), 99% (active); in test [1] (at 50.0 µM) it was 99.7% (active); in test [2] (setting [7]), 72% (active); in test [2] (setting [8]), 100% (active); in test [2] (at 50.0 µM), 99.7% (active). Further, the growth inhibition in test [3] (setting [7]) is 36%; in test [3] (setting [8]), 100% (active); in test [3] (at 50.0 µM) it was 99.8% (active); in test [4] (setting [7]), 25%; in test [4] (setting [8]) it was 99% (active); in test [4] (at 50.0 µM), 99.4% (active). In addition, the growth inhibition in test [5] (setting [7]) is 99% (active); in test [5] (setting [8]), 99% (active); in test [5] (at 50.0 µM) it was 99.7% (active); in test [6] (setting [7]) it was 70% (active); in test [6] (setting [8]), 100% (active); in test [6] (at 50.0 µM), 99.5% (active).
For the molecule `N#CC1C(=O)SC2c3ccccc3C(=O)c3ccccc3C12` (stereo not given), the growth inhibition in test [1] (setting [7]) was -3%; in test [1] (setting [8]), 51%; in test [1] (at 50.0 µM), 63.8%; in test [2] (setting [7]), -28%; in test [2] (setting [8]) it was -4%; in test [2] (at 50.0 µM) it was 0.05%. Further, the growth inhibition in test [3] (setting [7]) is -6%; in test [3] (setting [8]), 5%; in test [3] (at 50.0 µM) it was 38%; in test [4] (setting [7]), 6%; in test [4] (setting [8]) it was 36%; in test [4] (at 50.0 µM), 42.6%. Further, the growth inhibition in test [5] (setting [7]) was -8%; in test [5] (setting [8]), 27%; in test [5] (at 50.0 µM), 32.8%; in test [6] (setting [7]) it was -8%; in test [6] (setting [8]), 58%; in test [6] (at 50.0 µM) it was 69.8%.
As to `Cc1ccnc(NC(c2ccccc2)c2ccc3cccnc3c2O)c1` (stereo not given), the growth inhibition in test [1] (setting [7]) is 0%; in test [1] (setting [8]), 95% (active); in test [1] (at 50.0 µM) it was 98.3% (active); in test [2] (setting [7]), -5%; in test [2] (setting [8]), 97% (active); in test [2] (at 50.0 µM), 96.3% (active). Moreover, the growth inhibition was -3% in test [3] (setting [7]); 95% (active) in test [3] (setting [8]); 97.7% (active) in test [3] (at 50.0 µM); -7% in test [4] (setting [7]); 95% (active) in test [4] (setting [8]); 95.4% (active) in test [4] (at 50.0 µM). For the same molecule, the growth inhibition in test [5] (setting [7]) was -6%; in test [5] (setting [8]), 96% (active); in test [5] (at 50.0 µM), 98.7% (active); in test [6] (setting [7]) it was 6%; in test [6] (setting [8]), 95% (active); in test [6] (at 50.0 µM), 97.4% (active).
For `CSc1ccc(/C=N/NC(N)=S)cc1`, the growth inhibition is -150% in test [1] (setting [7]); -19% in test [1] (setting [8]); 91% (active) in test [1] (at 50.0 µM); -53% in test [2] (setting [7]); -4% in test [2] (setting [8]); 76% (active) in test [2] (at 50.0 µM). Moreover, the growth inhibition was -65% in test [3] (setting [7]); 12% in test [3] (setting [8]); 81.3% (active) in test [3] (at 50.0 µM); -65% in test [4] (setting [7]); -19% in test [4] (setting [8]); 43.7% in test [4] (at 50.0 µM). Also, the growth inhibition in test [5] (setting [7]) is -63%; in test [5] (setting [8]), -3%; in test [5] (at 50.0 µM), 86.5% (active); in test [6] (setting [7]) it was -119%; in test [6] (setting [8]), 1%; in test [6] (at 50.0 µM), 84.7% (active).
